{"source": "the supplement of paper PMC6555819"}
{"system": "VDR homodimer (NR concentration 270 nM)", "test": "PBM binding z-score (relative to random genomic background probes); higher = stronger binding; sequences stand for … in GC…GCGATTGACAGCGTAGAATGAAGG", "outline": "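Custom Agilent 4×180K protein-binding microarrays carried double-stranded probes. Their 34-nt variable regions held direct-repeat seeds, single-nucleotide variants, half-site ablations and random human genomic background sequences. Arrays were incubated 1 h with ligand-free nuclear receptor dimers in PBS pH 7.4, 2% milk, 0.02% Triton X-100, 1 mM DTT, 0.2 mg/mL BSA and 0.4 mg/ml salmon testes DNA. Antibodies against each partner (one per run) detected binding, and scanned fluorescence was regression-normalized. Binding z-scores use random background probes as reference.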"}
{"sequence": "CCTTACGGGTCACTGACAGGTTAAAGCATTTGGA", "PBM binding z-score": 0.937}
{"sequence": "GATACAGGGACAAGGCCAGAGTACGCGTATTGAT", "PBM binding z-score": 0.46}
{"sequence": "CGTCCTAGGTCAAGGTCAGTGAAAGAGACTCGAA", "PBM binding z-score": 1.93}
{"sequence": "CCTACTGAGCCAAAGGTCATTGATTCCAATGCTC", "PBM binding z-score": 3.3}
{"sequence": "CATACAGGGTCAGCCAGGCCAGAGTAGGGACGGC", "PBM binding z-score": 1.78}
{"sequence": "GGAATGAGGGCAAAGTTGATAGCATCTGTCGACG", "PBM binding z-score": 1.75}
{"sequence": "CCGAGTAGGTTATCGGGCATTCAGGCAACGGTGA", "PBM binding z-score": -0.435}
{"sequence": "TAATATAGGTAAATGCTAGGTGAAAGTCCGATCT", "PBM binding z-score": 0.275}
{"sequence": "CCTTACGGGTCACGATGTTATAGCACGACGAGCG", "PBM binding z-score": 0.567}
{"sequence": "GCAGACAGCTGAAACGCAGGTAACTCAGGGTGGC", "PBM binding z-score": -1.05}
{"sequence": "TCAATGAGGTTATAAGATCAGGGAACGTTGCAAA", "PBM binding z-score": 0.536}
{"sequence": "CCTAACGGGTCACTGACAGGTTATAGCATTTGGA", "PBM binding z-score": 0.931}
{"sequence": "CGTCCAAAGTCAATGCTAGGTCAGTGAAAGCATT", "PBM binding z-score": 0.435}
{"sequence": "TCATATAGGTAAACAGGTGAAAGTTCGTAAGTTA", "PBM binding z-score": 1.55}
{"sequence": "ACAGACAGGTAATGAAGGTAACTCAGGCTATCAT", "PBM binding z-score": -0.0776}
{"sequence": "TCAGACAGGTGAAGGTAATTCAGGTACGCAGTCG", "PBM binding z-score": 0.38}
{"sequence": "CGAACTAGGTCAAGAGGTCAAAGTCCGCTTCCCG", "PBM binding z-score": 3.88}
{"sequence": "CCTCGGAGGACAACAGGAGGTCGGAGCTGCCAGA", "PBM binding z-score": 0.16}
{"sequence": "AGAATGAGGTTATACGTAGATCAGGAAAGAAAGT", "PBM binding z-score": 0.894}
{"sequence": "GCGACTGGGTCAAAGCAGGTTACCATAAGGTTGG", "PBM binding z-score": 0.45}
{"sequence": "CATACAGGGTCAGGTAGGCCAGAGTAGGGACGGC", "PBM binding z-score": 1.14}
{"sequence": "TCTAGTTGGTCACGGAGGCCACACACGACGGGTA", "PBM binding z-score": 0.2}
{"sequence": "ACAGACAGGTGATGAAGGTAAGTCAGGCTATCAT", "PBM binding z-score": -0.186}
{"sequence": "GCTTGTAGATCTAGGTTAAGAAAGACTAAGCTAA", "PBM binding z-score": -0.721}
{"sequence": "ACAGACAGGTGATGAAGGTAACACAGGCTATCAT", "PBM binding z-score": 0.22}
{"sequence": "GCGACTGGGGCATCAGCAGGTTACCCTAACTTAA", "PBM binding z-score": -0.558}
{"sequence": "CGTCCAAGGTCAGCAGGTCTGTGAAAGCGACGTG", "PBM binding z-score": 1.65}
{"sequence": "ATCTCTAGGAAAGACTCAGTTCAGTGAAGAACGC", "PBM binding z-score": 1.33}
{"sequence": "CAAACTCGGTCACCGGAAGGTCAAAGTCCGCATG", "PBM binding z-score": 2.65}
{"sequence": "TCATATACGTAAACAGGTGAAAGTCCGTAAGTTA", "PBM binding z-score": 0.357}
{"sequence": "ATATGTAGGTTAGCTGGGGTGATTCAGACTAGGC", "PBM binding z-score": 0.601}
{"sequence": "GCTGCTAGGTCAACTGATGGTCTGCTAAAGCTCG", "PBM binding z-score": -0.264}
{"sequence": "TCTATTATTTGAAGGGCAACCGACGAGTCCGTTT", "PBM binding z-score": 2.12}
{"sequence": "AGAATGCGGTTACCAAAGATCAGGGAAACGCTTG", "PBM binding z-score": -1.02}
{"sequence": "ATACCAAGGTGATCGGGAGGTCGTTGATACTAAC", "PBM binding z-score": 1.99}
{"sequence": "ATTCAAAGTTCATCTAGGTAACGTAAGATATGCT", "PBM binding z-score": 4.9}
{"sequence": "CCTCGGAGGACAACAGGGGGTCAGAGCTGCCAGA", "PBM binding z-score": 1.28}
{"sequence": "TCTATTAGTTGAAGGGCAACTGACGAGTCCGTTT", "PBM binding z-score": 1.4}
{"sequence": "CCTAGCAGGCCATGGTCACTCAAGCATTTCGCTT", "PBM binding z-score": -0.529}
{"sequence": "TCTGCTAGGTCAACGATGGTCAACTAATCTGCTA", "PBM binding z-score": 0.125}
